Source: PubChem BioAssay (several laboratories)
Wnt act – activates Wnt/beta-catenin signaling in a reporter cell assay; activator, plate reader; activation, % at 9.35 µM; hit rate 1.2% among 300,000; AID 743398; in the data active = activation above about 30%, passing the limit was not always enough; inconclusive = no clear call, values can overlap the other calls;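 also: 0% = neutral control wells and 100% = positive control wells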
FXN GAA850 act – frataxin GAA850 promoter activation; HEK293 lucGAA850 FXN promoter luciferase reporter, 24 h; percent of 10 µM SAHA response; activation, % at 6 µM; hit rate 0.56% among 360,000;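 active = activation above the average of all compounds screened plus 3 SD, cutoff fixed separately per campaign, cut at about 7.5% in these data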;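 also: 0% = DMSO wells and 100% = 10 µM SAHA wells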
AHR activator – activates the human aryl hydrocarbon receptor; P35869; AHR-responsive luciferase reporter cells, luminescence; activation, % at 5 µM; hit rate 2.5% among 320,000; AID 2796; in the data active = activation above about 47%;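 also: 0% = vehicle wells and 100% = reference agonist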
esBAF inh – blocks esBAF chromatin remodeling in mouse ES cells. Bmi1-luciferase knock-in reporter, 24 h; 100% = twice the neutral-well signal. reporter increase, % at 12.5 µM. hit rate 2% among 350,000; in the data active = activation above about 40%; inconclusive = no clear call, values can overlap the other calls;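 also: 0% = median of the plate's neutral control wells and 100% = double that signal; a rise in the Bmi1 reporter signal indicates esBAF inhibition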
MITF act – MITF TRPM1 promoter activation in melanoma cells; SK-MEL-5 TRPM1-promoter luciferase, 24 h; % of positive control, neutral wells = 0; activation, % at 12.5 µM; AID 588334; hit rate 0.75% among 300,000;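 active = mean activation of at least 80% with every replicate also reaching 80%; inconclusive = mean reaches 80% but some replicate falls short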;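 also: 0% = neutral control wells and 100% = parthenolide positive control wells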
* hit, by the source's call; ? = inconclusive; nt = not tested or not shown. This is a sample that favours compounds with a hit; in the whole collection about 4.2% have one here.

SMILES	Wnt act	FXN GAA850 act	AHR activator	esBAF inh	MITF act
CCc1nnc(NC(=O)c2cccc(C(=O)Nc3nnc(CC)s3)n2)s1	-1	1	8	nt	-53
COc1ccc(S(=O)(=O)N(C)C[C@@H]2OCCCC[C@H](C)Oc3ccc(NC(=O)Nc4ccc(F)cc4)cc3C(=O)N([C@@H](C)CO)C[C@@H]2C)cc1	nt	nt	nt	9	nt
CCc1sc(N2C(=O)C3C4CCC(C4=C(C)C)C3C2=O)nc1-c1ccccc1 (configuration not stated)	nt	2	0	54*	-4
CO/N=C/C(C#N)=C/c1ccc(OC)cc1	9	6	-10	88*	46
CC=Cc1ccc2n(c1=O)C[C@H]1[C@H](CO)[C@@H](C(=O)NCc3ccccc3F)N[C@@H]21 (mixture of isomers)	nt	nt	nt	-2	nt
Cc1ccc(C)c(OCC(=O)O/N=C(\N)c2ccccn2)c1	45*	5	7	72*	96*
C[C@H](CO)N1C[C@H](C)[C@H](CN(C)S(=O)(=O)c2ccc(Cl)cc2)Oc2ccc(N(C)C)cc2C1=O	nt	nt	nt	-2	nt
COc1ccc(OCC(=O)Nc2cccc(-c3nc4ccccc4[nH]3)c2)cc1	nt	0	31	25	24
Oc1ccc(Cl)cc1CNc1nccs1	45*	-1	3	-1	nt
Cc1ccccc1/C(N)=N/OC(=O)c1ccc(F)cc1	8	3	31	48*	28
COc1ccc(Nc2oc(COc3ccc(C)cc3)nc2C#N)cc1	nt	1	7	-19	nt
C[C@@H]1CN([C@@H](C)CO)C(=O)c2cc(NC(=O)Nc3ccc4c(c3)OCO4)ccc2O[C@@H]1CN(C)S(C)(=O)=O	nt	nt	nt	0	nt
Cc1ccc(OCc2ccccc2C)c([N+](=O)[O-])n1	2	5	-8	11	27
COc1ccc2c(c1OC)C(=O)N(c1ccc(F)cc1)C2	38*	6	-3	29	?
CC(=O)c1c(C)[nH]c(C(=O)CSc2nnc(C)s2)c1C	-1	2	68*	nt	32
CCCc1cn(CC[C@@H]2CC[C@H](NC(=O)Nc3ccccc3F)[C@H](CO)O2)nn1	nt	nt	nt	-8	nt
C[C@H](CO)N1C[C@H](C)[C@H](CN(C)Cc2cccnc2)Oc2ncc(-c3cccc(F)c3)cc2C1=O	nt	nt	nt	1	nt
CC(C)Sc1ccc(C(=O)Nc2ccc(F)cc2F)cn1	49*	5	-11	nt	?
